# Experimental data as given in PubChem BioAssay AID707 (Columbia University Molecular Screening Center, 2007).
# Hit rate of the full screen: of about 91,000 compounds, about 310 (0.34%) were called active. Shown is part of a subset that was picked to be rich in actives. Unmarked numbers belong to inactive results. No stated cut-off is given here; in the data, active means inhibition above about 80%; inactive means the rest.
# Target: Bifunctional epoxide hydrolase 2 (Homo sapiens) (UniProt P34913)
# Experiment: sEH enzyme activity blockers – biochemical, human sEH, primary screen (AID 707)
# Details: recombinant human sEH enzymatic activity assay; at 2 µM; active compounds read high
# Chain of Bifunctional epoxide hydrolase 2 (Homo sapiens) (P34913 whole entry, looked up): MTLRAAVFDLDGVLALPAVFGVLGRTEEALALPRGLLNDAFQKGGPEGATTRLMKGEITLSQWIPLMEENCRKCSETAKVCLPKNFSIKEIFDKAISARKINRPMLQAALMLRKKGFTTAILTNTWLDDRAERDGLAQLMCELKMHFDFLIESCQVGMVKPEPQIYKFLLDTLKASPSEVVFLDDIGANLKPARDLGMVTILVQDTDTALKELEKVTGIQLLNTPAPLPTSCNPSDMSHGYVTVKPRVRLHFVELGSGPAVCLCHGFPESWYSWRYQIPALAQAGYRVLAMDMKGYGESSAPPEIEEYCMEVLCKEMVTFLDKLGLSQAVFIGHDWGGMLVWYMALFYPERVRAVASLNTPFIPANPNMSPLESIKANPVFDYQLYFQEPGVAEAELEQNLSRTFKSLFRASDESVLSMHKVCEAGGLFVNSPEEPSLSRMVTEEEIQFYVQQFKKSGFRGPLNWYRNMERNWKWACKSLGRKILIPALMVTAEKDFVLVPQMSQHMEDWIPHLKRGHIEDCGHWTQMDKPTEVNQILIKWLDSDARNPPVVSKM
row,SMILES,inhibition
1,O=C(O)c1ccccc1NC(=S)NC(NC(=O)c1ccccc1[N+](=O)[O-])C(Cl)(Cl)Cl (stereo not drawn),7.4%
2,O=C(CSc1ncnc2c1cnn2CCc1ccccc1)Nc1ccc(F)cc1,20.5%
3,O=Cc1c(N2CCN(c3cccc(Cl)c3)CC2)nc2ccccn2c1=O,1.4%
4,COc1cc(C(=O)NC(=S)NCc2ccco2)cc(OC)c1OC,12%
5,CONC(=O)c1cc(OCC(F)(F)F)ccc1OCC(F)(F)F,6%
6,Cc1ccsc1C(C(=O)NC1CCCCC1)N(C(=O)Cc1cccs1)C1CC1 (stereo not drawn),5.3%
7,Cc1c(Br)c([N+](=O)[O-])nn1C(C)C(=O)Nc1nccs1 (stereo not drawn),-4.7%
8,Cc1ccc(-c2nc3ccccc3[nH]2)cc1NC(=O)c1sc2ccccc2c1Cl,10.9%
9,Cc1ccccc1CSCCNC(=O)c1ccc(N(C)S(=O)(=O)c2ccccc2)cc1,36.1%
10,C=CCOC(=O)C1=C(C)NC(C)=C(C(=O)OCC=C)C1c1cccs1,-5.1%
11,Cn1c2ccccc2n2c(=O)c(=O)n(CC(=O)c3ccc(F)cc3)nc12,-2%
12,CCCCCC(=O)Nc1ccc2oc(-c3ccncc3)nc2c1,84.3% (active)
13,CC(C)c1ccc(/C=C/C(=O)NNC(=O)c2cccnc2)cc1,-2.9%
14,CCOC(=O)/C(=C\c1ccc([N+](=O)[O-])cc1)C(=O)c1cc(C(C)=O)c(Nc2ccccc2)s1,10.3%
15,O=C(Nc1ccn(Cc2ccccc2F)n1)c1ccc(COc2ccc(Cl)cc2Cl)o1,1.6%
16,Cc1ccc(-c2nnc(-n3nnc4ccccc43)c3ccccc23)cc1,-3.9%
17,CO/N=C/c1ccc(N2CCN(C(=O)c3cccc(Cl)c3)CC2)c([N+](=O)[O-])c1,-9.1%
18,COc1cccc(NC(=O)Cc2ccc(C)cc2)c1,1.6%
19,Cc1ccccc1N/N=C/c1ccc(N2CCOCC2)cc1,-9.2%
20,CC(Oc1ccc(Cl)cc1Cl)C(=O)/C=C/N(C)C (stereo not drawn),15.1%
21,CC(C)(CCl)C(=O)Nc1ccc(Sc2ccc(F)cc2)cc1,28.4%

row,SMILES,inhibition
1,CC(CC(=O)Nc1cc(C(F)(F)F)ccc1Cl)c1ccccc1 (stereo not drawn),49.5%
2,O=C(CSCc1ccc([N+](=O)[O-])cc1)Nc1cccc(C(=O)Nc2ccccc2C(=O)O)c1,-3.9%
3,CCOc1ccc(NC(=O)Nc2ccc(N(C)C(C)=O)cc2)cc1,82.3% (active)
4,O=C(CSc1ccc(/C=N/NC(=O)c2cccc(F)c2)o1)Nc1ccccc1,79%
5,Cc1nnsc1S(=O)(=O)Cc1ccccc1Cl,4.8%
6,CCOC(=O)c1ccc(NC(=O)CSc2nnc(COc3ccccc3OC)n2C)cc1,9.6%
7,O=C(c1ccc(F)cc1)c1c[nH]c(C(=O)NCc2cccnc2)c1,-11.2%
8,O=C(CCCN1C(=O)c2cccc3cccc(c23)C1=O)N1CCN(Cc2ccc3c(c2)OCO3)CC1,5.9%
9,CC(C)N(c1ccccc1)c1ncnc(NCCC(=O)O)c1[N+](=O)[O-],-1.2%
10,COc1ccc(C)cc1NC(=O)CCC(=O)Nc1nnc(C(F)(F)F)s1,15.2%
11,Cc1ccc(C)c(NC(=O)C2Cc3ccccc3CN2C(=O)OCc2ccccc2)c1 (stereo not drawn),-5.4%
12,COc1ccccc1N(C)S(=O)(=O)c1ccc(C(=O)N2CCC(C(N)=O)CC2)cc1,12.9%
13,CNS(=O)(=O)c1cnccc1N1CCN(c2cccc(C)c2)CC1,13.4%
14,COCCCn1c(SCc2cccc(OC)c2)nc2cc(OC)c(OC)cc2c1=N,7.8%
15,CCOC(=O)NCc1ccc2c(c1)OCO2,4.7%
16,Cc1[nH]nc(-c2ccc(OCc3cnn(-c4ccccc4)c3)cc2O)c1Oc1ccc(Cl)cc1,11.4%
17,CC1CCN(C(NC(=O)c2ccco2)C(=O)c2ccccc2)CC1 (stereo not drawn),-0.8%
18,COc1ccc(C(=O)NCCc2ccc(S(N)(=O)=O)cc2)cc1OC,6.9%
19,N/C(=N\OC(=O)c1cc(-c2ccccc2)nc2ccccc12)c1ccncc1,-2%
20,COc1ccc(CCNC(=S)NC(=O)/C=C/c2ccc(C)cc2)cc1OC,-0.9%
21,O=C(CN1CCCCCC1)Nc1ccc(Br)cc1Br,9.4%

row,SMILES,inhibition
1,O=C(NCCSCc1ccccc1)c1ccc(Cl)c(S(=O)(=O)N2CCOCC2)c1,78.5%
2,O=[N+]([O-])c1ccc(NCCCN2CCOCC2)c(Cl)c1,19.3%
3,Cc1ccc(-c2nn(-c3ccccc3)cc2/C=N/NC(=O)c2ccc3c(c2)OCO3)cc1,-6.2%
4,CC(C)CC(=O)N1CCC(O)(CS(=O)(=O)Cc2ccccc2)CC1,1.9%
5,Cc1occc1C(=O)NNC(=S)NCC(C)C,-18%
6,Cc1ccc(OCC(=O)N/N=C/c2ccncc2)cc1,-19.2%
7,CCc1c(C)nc2ncnn2c1N1CCC(C(=O)NCc2ccc3c(c2)OCO3)CC1,83.3% (active)
8,CN(C)Cc1ccccc1C1(O)c2ccccc2CSc2ccccc21 (stereo not drawn),5.7%
9,O=C(/C=C/c1cc2c(cc1Br)OCO2)NCc1ccc(Cl)cc1,85.9% (active)
10,COCc1cc(C)nc2sc3c(=O)n(-c4cccc5ccccc45)nnc3c12,3.4%
11,CCCCNC(=O)c1onc(CSc2cccc(OC)c2)c1C(=O)O,-10.5%
12,CC(C)NS(=O)(=O)c1ccc(NC(=O)C2CCCCC2)cc1,-3.1%
13,CC1=NN(C(=O)Cc2ccc(C)cc2)C(O)(c2cccnc2)C1 (stereo not drawn),3.6%
14,c1ccc2c(CSCc3nc4ccccc4[nH]3)cccc2c1,10.5%
15,Cc1cccc(-n2ncc(C#N)c2-n2cccc2)c1,0.9%
16,c1ccc2c(C[n+]3csc4ccccc43)cccc2c1,-9%
17,COc1ccc(OCC(=O)NN2Cc3ccccc3C2=N)cc1,4.7%
18,Clc1ccc(-c2cc(COc3ccccc3)no2)cc1Cl,-1.1%
19,Cc1cc(C(=O)OCC(=O)Nc2ccc(F)c(F)c2)c(C)o1,7.9%
20,CCOc1ccc(S(=O)(=O)Nc2nc3cc(OC)ccc3s2)cc1,-14.5%
21,CC1Cc2ccccc2N1CC(=O)Nc1ccc2c(c1)OC(F)(F)O2 (stereo not drawn),49.2%
